# Measured values from paper PMC7819943, “Rice protein-binding microarrays: a tool to detect cis-acting elements near promoter regions in rice”.
# In all, about 68,000 sequences were measured (“fluorescence intensity (a.u.)”: median about 9,100, highest 2% from about 16,000 on). Only a selection was taken, and the highest values are over-represented in it overall.
# Target: OsWRKY34 (Oryza sativa, UniProt Q0JBA9 1-250)
# Test: protein-binding microarray (RPBM); PBS, 2% BSA, 51.3 ng/ul salmon testes DNA, 50 uM zinc acetate, 200 nM TF, 25 C, 1 h; high values mean tight binding
# Details: protein: recombinant; tags: N-terminal polyhistidine and DsRed monomer fusion (pET32a); label: CyDye5-dUTP incorporated in the synthesized complementary strand; 3' TTTTT single-stranded linker to array surface; dsDNA, one strand shown
# In short: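 Per-feature fluorescence intensity (arbitrary units), read on an Axon 4000B scanner, is the binding signal. Transcription factors carrying an N-terminal polyhistidine tag and DsRed fusion were expressed in E. coli BL21-CodonPlus and purified on Ni–NTA. A custom Agilent array, made double-stranded by primer extension with Cy5-dUTP and blocked with 2% BSA, was incubated with 200 nM protein in PBS, 2% BSA, salmon testes DNA and 50 µM zinc acetate at 25 °C for 1 h and then washed.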
# OsWRKY34, sequence (Q0JBA9 entry or part of it): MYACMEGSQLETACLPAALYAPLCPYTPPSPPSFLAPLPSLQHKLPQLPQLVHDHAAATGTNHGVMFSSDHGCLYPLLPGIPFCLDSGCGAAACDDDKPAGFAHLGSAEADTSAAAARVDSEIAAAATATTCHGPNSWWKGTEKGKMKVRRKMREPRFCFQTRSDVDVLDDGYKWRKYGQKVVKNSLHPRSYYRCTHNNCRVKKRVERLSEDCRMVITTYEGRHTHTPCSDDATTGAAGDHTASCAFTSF
row,Sequence,binding signal
1,TGGATACTTGGCGTTGGTGGGCTGGTTCTTATTGGATACGCGGAGTCACCTAGTGCAG,8120 fluorescence intensity (a.u.)
2,TCTCCAGCTTTTTTCTGTTCCTCTGGTCTTGATTCTTGAACGGAGTCACCTAGTGCAG,18200 fluorescence intensity (a.u.)
3,GATGCCTGCCAATCTGCCATGCCATTATATCTGCAGTTCTCGGAGTCACCTAGTGCAG,12000 fluorescence intensity (a.u.)
4,ATGTAGGGGTTCCTGCTGCTGCTGTTCTGCCCATTCAACACGGAGTCACCTAGTGCAG,8880 fluorescence intensity (a.u.)
5,GCTTCTGCTTCTTCTTGTTCTTGTTGCTGTTGGTAATACTCGGAGTCACCTAGTGCAG,11000 fluorescence intensity (a.u.)
6,CTCCGGGGAATATCTATGGGTCTTGTGGGTGTAGGGAGGACGGAGTCACCTAGTGCAG,8770 fluorescence intensity (a.u.)
7,TCATTGCACCTCTCATTTAACAAGGGATATAATAGTTCTTCGGAGTCACCTAGTGCAG,8360 fluorescence intensity (a.u.)
8,CGTTGACTTTTTAGTACATGTTTGACCATTCGTCTTATTCCGGAGTCACCTAGTGCAG,36100 fluorescence intensity (a.u.)
9,CTGATCTTAACTCCGTGTTTTTCCGCGTTCTCTTTCGTTCCGGAGTCACCTAGTGCAG,19600 fluorescence intensity (a.u.)
10,CTTTAGTTAAAGTCAAAGTGCTTCAAGTTTGACTAAGTTTCGGAGTCACCTAGTGCAG,9150 fluorescence intensity (a.u.)
11,ACCCAAAGCCACCCGCAACAACCGACGACGACGACGACCGCGGAGTCACCTAGTGCAG,18200 fluorescence intensity (a.u.)
12,AACTTTTTCATGTCACTTCACTTTTTTTTGTTAGCAGCCTCGGAGTCACCTAGTGCAG,11200 fluorescence intensity (a.u.)
13,TAGTCTTTTCCATGTCATGTGATCATGTGTGGAGTTGATTCGGAGTCACCTAGTGCAG,8550 fluorescence intensity (a.u.)
14,AATTTTTTTCCTCTCCTGTTTTGTGCCCTTGATATTATGTCGGAGTCACCTAGTGCAG,13400 fluorescence intensity (a.u.)
15,CTCCCTCTATCAAAAAAATGTTTGACGCCGTTGACTTTTTCGGAGTCACCTAGTGCAG,25600 fluorescence intensity (a.u.)
16,CGGTGTTGGGATCGGGTTTGGAGGTGGTAAGGGTGGTGGTCGGAGTCACCTAGTGCAG,10600 fluorescence intensity (a.u.)
17,TCACCACCACCATCACAACCCAATCCCAATCCAAACCACCCGGAGTCACCTAGTGCAG,8530 fluorescence intensity (a.u.)
18,AGGTGGTGTTTGGTTGGAGGGGCTAAAGTGGGGCTAAACTCGGAGTCACCTAGTGCAG,20000 fluorescence intensity (a.u.)
19,TCTGTATATATTACTACTTGCGTTTCTCTTTCTTTCTTCCCGGAGTCACCTAGTGCAG,11000 fluorescence intensity (a.u.)
20,TTGATCCTTTTTCGCCGCTCACGCCGAGCTGCCCCGACAACGGAGTCACCTAGTGCAG,8340 fluorescence intensity (a.u.)
21,ATTTTGGGACAGAGGTAGCAGTGAACTACACGTACCTTGTCGGAGTCACCTAGTGCAG,21500 fluorescence intensity (a.u.)

row,Sequence,binding signal
1,AGTTTTCTTTGTTCACCTACCGTTTTTTTAGCACGTAGTTCGGAGTCACCTAGTGCAG,10500 fluorescence intensity (a.u.)
2,GAATTTTGCTTTGGTTCAACCTTTTTTCTCTTCTTTCTCTCGGAGTCACCTAGTGCAG,9740 fluorescence intensity (a.u.)
3,CCACCCTTTTTCTCTGCTTCCAGTGTACGTTTTCGAATAACGGAGTCACCTAGTGCAG,9880 fluorescence intensity (a.u.)
4,TCCGTTTTGCCGTTGGGCTAGCTTAGCTTGTTTTTTTTTTCGGAGTCACCTAGTGCAG,12000 fluorescence intensity (a.u.)
5,TGGATGGTACTCCCTCCTCTAAATGTTTGACGCCGTTGACCGGAGTCACCTAGTGCAG,14400 fluorescence intensity (a.u.)
6,CCATCAGTTGACCATGTGTTGACCGTTAACTCTCAAGTAACGGAGTCACCTAGTGCAG,9190 fluorescence intensity (a.u.)
7,AGAACAGTTTTTAATCTGACATGTGCCTGTAGTTTGTTGTCGGAGTCACCTAGTGCAG,10600 fluorescence intensity (a.u.)
8,CATCCCAAAATATTTGACGTCGTTGACTTTTTTAAAAGTGCGGAGTCACCTAGTGCAG,18000 fluorescence intensity (a.u.)
9,AACCCACCTATCTTGTTTTCCACGTGTACGCTTTTCAAACCGGAGTCACCTAGTGCAG,19200 fluorescence intensity (a.u.)
10,TCCATCAGTTTTGTGAACTCTGTCTGTCACTCGCTCAGCACGGAGTCACCTAGTGCAG,8940 fluorescence intensity (a.u.)
11,AGCCAGTTTTCTCCACCCTCGTTTTCCGCGCACATGTTTTCGGAGTCACCTAGTGCAG,17600 fluorescence intensity (a.u.)
12,TTGACTTTGTTTAAAGTCAAACTGCTTCAAGTTTGACTAACGGAGTCACCTAGTGCAG,9550 fluorescence intensity (a.u.)
13,GCTCCACCTACTCCGCTCCCCTCTGCTCGGCTGCTCCCATCGGAGTCACCTAGTGCAG,8470 fluorescence intensity (a.u.)
14,CTACGTGAGCTCGTTGCTGTGTCTCCTCTCTCTGCATCGCCGGAGTCACCTAGTGCAG,9690 fluorescence intensity (a.u.)
15,GGGTTTTTTTTTTTTTTGCTGCTTTGCTTAGCACTTTTTTCGGAGTCACCTAGTGCAG,8340 fluorescence intensity (a.u.)
16,CCTTGTCTGTACTCTCTCTACTTTCCACCTCTATCCGCCTCGGAGTCACCTAGTGCAG,9420 fluorescence intensity (a.u.)
17,AGACCGTTGACTTGACTAGTCCACTCCTCTTTCACACGTACGGAGTCACCTAGTGCAG,12100 fluorescence intensity (a.u.)
18,CATCTTACCTTACGTCCACCGCATCTCATCCTTTGCTGTTCGGAGTCACCTAGTGCAG,12200 fluorescence intensity (a.u.)
19,CATATCAGTGGTTAACTGTGCTGTCTCAGTTGATCTCCCGCGGAGTCACCTAGTGCAG,8360 fluorescence intensity (a.u.)
20,GTGGACGTTTTTGACTTTGTACTTTCAACGTTTGACCATTCGGAGTCACCTAGTGCAG,13900 fluorescence intensity (a.u.)
21,GATGACGCCGTTGACTTTTTCTCACATGTTTGACCAATCGCGGAGTCACCTAGTGCAG,36900 fluorescence intensity (a.u.)

row,Sequence,binding signal
1,GCCGACTCTTACTCCTCCGCCCACTCACCACGCGCGCTGCCGGAGTCACCTAGTGCAG,11000 fluorescence intensity (a.u.)
2,CGTTTGACCGTTCGTCTTATTTGAAAATTTTTTATGCTTACGGAGTCACCTAGTGCAG,10100 fluorescence intensity (a.u.)
3,GGCCTTGTTCGGTTGGTCCGGGAATGACTGGGGTTGGGCTCGGAGTCACCTAGTGCAG,9210 fluorescence intensity (a.u.)
4,TGTTTATCTATTTTGTGTTGGTATTATTATTTCTTGTATACGGAGTCACCTAGTGCAG,8850 fluorescence intensity (a.u.)
5,TGATATGTTGGTGAATGGTAATTTTTTGGGTTGATATATTCGGAGTCACCTAGTGCAG,11200 fluorescence intensity (a.u.)
6,TGGTTCTTTGATCTTTTAATTTTGTTTGTTTGTTTGTTTTCGGAGTCACCTAGTGCAG,12800 fluorescence intensity (a.u.)
7,CTCTCAGCCGGTCTATCAATTCCCCTTTCTGATACAATAACGGAGTCACCTAGTGCAG,9570 fluorescence intensity (a.u.)
8,TTTGGTTCACGCGGCGCGGGCGGGGAGTGGGAGGGGCATGCGGAGTCACCTAGTGCAG,24100 fluorescence intensity (a.u.)
9,GGGGTGGTTTTGGCTGAGCTGCTTGTGTCCTCTTCTTGCTCGGAGTCACCTAGTGCAG,18400 fluorescence intensity (a.u.)
10,GAGGTGGGTGTGGAACTGTGGATGCGGGTCGGGGAGATCGCGGAGTCACCTAGTGCAG,16900 fluorescence intensity (a.u.)
11,TCTCTTTCTTTCCTTAACTCTCTTTCTCTACTCTCCACTCCGGAGTCACCTAGTGCAG,9580 fluorescence intensity (a.u.)
12,CTCTCTGTGTCTCCGCCGCCGCCGCCTCCGCCGCTCGCCGCGGAGTCACCTAGTGCAG,8060 fluorescence intensity (a.u.)
13,GAGGGGAGGGAGAGGTCGGAGATGGTTACCGGTGGGGAAGCGGAGTCACCTAGTGCAG,12300 fluorescence intensity (a.u.)
14,ATTTGGGGTTTGGATACTTGAACTTTATTTTGACTTCTGACGGAGTCACCTAGTGCAG,14000 fluorescence intensity (a.u.)
15,TCTCCCTCAGTTACTGCCTTGCTCCCCAACCCCAGGAGCACGGAGTCACCTAGTGCAG,9230 fluorescence intensity (a.u.)
16,ATGTTGGGCCAGGCTCGAGCTCCTCCTCCTCCGCGTCGTCCGGAGTCACCTAGTGCAG,8140 fluorescence intensity (a.u.)
17,GTACTATGTATTGTCCCATCGTTGTATAGGTTGGTTTTTTCGGAGTCACCTAGTGCAG,8240 fluorescence intensity (a.u.)
18,ACATACACTACACACCCTGTTCTTGCAGTACGCCAATTAACGGAGTCACCTAGTGCAG,9780 fluorescence intensity (a.u.)
19,ATACTCCCTCCGTTTCAAAATGTTTGACACCGTTGACTTTCGGAGTCACCTAGTGCAG,12500 fluorescence intensity (a.u.)
20,TGGTGTTGTTGGTGTCGTCTTGTTCTTGTTTGTGTTTTCTCGGAGTCACCTAGTGCAG,15900 fluorescence intensity (a.u.)
21,TTTCTCCGTCGTCTTCCTCTACTGGTTCTATGTCTTCTCACGGAGTCACCTAGTGCAG,18800 fluorescence intensity (a.u.)

row,Sequence,binding signal
1,TCCTTGTATGAATCCATTGCCTTGCTTCTGCTTGCCCATTCGGAGTCACCTAGTGCAG,8530 fluorescence intensity (a.u.)
2,TGTTTGACACCGTTGACTTTTTAGTCGTGTTTGACCATTCCGGAGTCACCTAGTGCAG,24400 fluorescence intensity (a.u.)
3,CATCTGCACGCATATATATCTGTAAACTCAGCGCGTTTTTCGGAGTCACCTAGTGCAG,8100 fluorescence intensity (a.u.)
4,CAAACAGAGCACACCTTTTTCCAGGACATTTGTCAATATTCGGAGTCACCTAGTGCAG,9180 fluorescence intensity (a.u.)
5,CAGCGGAGAGCGGCGGCGGCGAGTAGGATGGGGTTTGATTCGGAGTCACCTAGTGCAG,8380 fluorescence intensity (a.u.)
6,AACCCACAATTACGCGGCGGTGCATTCTCGTTGCTTTGACCGGAGTCACCTAGTGCAG,11400 fluorescence intensity (a.u.)
7,CTCCGCATCCCTCTCGCTCCTACCTTACCCCTCGCCGCCACGGAGTCACCTAGTGCAG,10200 fluorescence intensity (a.u.)
8,TGTACATGTGTTTGATTTTGCTTGTGGTTGCCGTGGATTTCGGAGTCACCTAGTGCAG,11500 fluorescence intensity (a.u.)
9,GTTTGAGGGTTTTTTGTTGGTTTAGAATCATCTTTTTCTTCGGAGTCACCTAGTGCAG,9210 fluorescence intensity (a.u.)
10,TGTGTTGGTGATGTCGATGTGTGGGTGGTGGTTTTTTTTTCGGAGTCACCTAGTGCAG,13800 fluorescence intensity (a.u.)
11,TACACCCTTGGGCCCACCTGTCAACCTCTCACCCTATATTCGGAGTCACCTAGTGCAG,11900 fluorescence intensity (a.u.)
12,TCTTTATTTACCTTTTTTTGAGTCGGACTTCTTTTTCTTTCGGAGTCACCTAGTGCAG,8240 fluorescence intensity (a.u.)
13,GTGTTTGGTTGGGTAATTTTGCAGGTGTTGCTCGTCAATTCGGAGTCACCTAGTGCAG,10200 fluorescence intensity (a.u.)
14,AGTTCTTGGAGTCACATGGTTGGTGGTGGTGTGGGCAGTTCGGAGTCACCTAGTGCAG,14200 fluorescence intensity (a.u.)
15,CGGCGGTGGTCTCCGCCGTTGGATCTGGGCGTTGACTTGTCGGAGTCACCTAGTGCAG,9160 fluorescence intensity (a.u.)
16,TTGGTTAGTTGCCACTCTCTCTCGCCGTGACCCTTTTTTACGGAGTCACCTAGTGCAG,20600 fluorescence intensity (a.u.)
17,ACTCCATATCGCTTCGCGATTTTTTGTTGACCAAATCAATCGGAGTCACCTAGTGCAG,9610 fluorescence intensity (a.u.)
18,CACATGCTTATACCGTTCGTGCTGGAGTTCCTGATCGATGCGGAGTCACCTAGTGCAG,8070 fluorescence intensity (a.u.)
19,CCCACCTCGCCTTTCGATTGCGCGATCACCCACCTTTATACGGAGTCACCTAGTGCAG,10000 fluorescence intensity (a.u.)
20,ACTGTTGGAGTGGGAGTGGGGAATTCTAGGGTTTTGCAATCGGAGTCACCTAGTGCAG,12300 fluorescence intensity (a.u.)
21,GGGATGGGGAAGGTCAGAGCCAATATGATCTGGTAACTCTCGGAGTCACCTAGTGCAG,9510 fluorescence intensity (a.u.)
